From PubChem BioAssay (Tox21)
“And” between values parts separate entries of the source, which are not always exact repeats. Identical values can stand only once. Inconclusive results are not listed. More than one record can exist for a structure, and the calls need not agree. The source made the active and inactive calls. Unless noted, calls follow the shape of the dose curve; as a rule, active = well fitted curve in the direction sought with a large enough effect in the repeat runs; inconclusive = weak or mixed curves; inactive = no such curve, though single readings can be large; an effect the other way counts as inactive or inconclusive.

Columns and labels:
[1] = qHTS assay to identify small molecule agonists of the androgen receptor (AR) signaling pathway in the presence of an antagonist - cell viability counter screen (AID 1259379); also: nearly all actives have a fitted effect of over 25% in size;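 as to activity change, negative = cytotoxicity: MDA-kb2 human breast cancer cells carrying an MMTV luciferase reporter; series mostly up to about 92 µM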
Summary of the method: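 Nilutamide-containing (3.0uM final) MDA-kb2 cultures, 3,000 cells/well, were treated with compounds across 15 concentrations. After 16 hr at 37C with no CO2, cell viability was determined by CellTiter-Fluor fluorescence in the luciferase assay wells.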

[2] = qHTS assay to identify small molecule agonists of the estrogen receptor beta (ER-beta) signaling pathway - cell viability counter screen (AID 1259380); also: nearly all actives have a fitted effect of over 30% in size
Summary of the method: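 Steps: plate ER-beta-UAS-bla HEK293T cells, rest 6 hr; add compounds in DMSO; incubate 16 hr at 37C, 5% CO2; add FRET substrate 2 hr; add CellTiter-Glo, wait 30 min at room temperature; read luminescence.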

[3] = qHTS assay to identify small molecule agonists or antagonists of the thyroid stimulating hormone receptor (TSHR) signaling pathway - wild type cell line counter screen (AID 1259384; calls by dose curve)
Summary of the method: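 Wild-type HEK293 cells were plated 18 h at 37 C/5% CO2, pin-dosed with compound plus Ro20-1724 medium, held 30 min at room temperature, then given cAMP-d2 and anti-cAMP-cryptate; fluorescence was read after 1 h. Fifteen concentrations, triplicate.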

[4] = qHTS assay to identify small molecule agonists of the estrogen receptor alpha (ER-alpha) signaling pathway in the presence of an antagonist - cell viability counter screen (AID 1259386);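 also: cells exposed to compounds for 22 h at 37 °C before the viability read; nearly all actives have a fitted effect of over 30% in size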; as to activity change, negative = cytotoxicity: series mostly up to about 92 µM
Summary of the method: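 In this counter screen, compound effects on VM7Luc4E2 viability were tested in the presence of the antagonist ICI-182,780 at 10.0nM final. Compounds were dosed at 15 concentrations, exposure lasted 22hr, and the CellTiter-Fluor signal was read.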

[5] = target: Progesterone receptor (Homo sapiens) (UniProt P06401); experiment: qHTS assay to identify small molecule agonists of the progesterone receptor (PR) signaling pathway (AID 1346784; calls by dose curve; also: nearly all actives have a fitted effect of over 30% in size)
Sequence of Progesterone receptor (Homo sapiens) (P06401 whole entry, looked up): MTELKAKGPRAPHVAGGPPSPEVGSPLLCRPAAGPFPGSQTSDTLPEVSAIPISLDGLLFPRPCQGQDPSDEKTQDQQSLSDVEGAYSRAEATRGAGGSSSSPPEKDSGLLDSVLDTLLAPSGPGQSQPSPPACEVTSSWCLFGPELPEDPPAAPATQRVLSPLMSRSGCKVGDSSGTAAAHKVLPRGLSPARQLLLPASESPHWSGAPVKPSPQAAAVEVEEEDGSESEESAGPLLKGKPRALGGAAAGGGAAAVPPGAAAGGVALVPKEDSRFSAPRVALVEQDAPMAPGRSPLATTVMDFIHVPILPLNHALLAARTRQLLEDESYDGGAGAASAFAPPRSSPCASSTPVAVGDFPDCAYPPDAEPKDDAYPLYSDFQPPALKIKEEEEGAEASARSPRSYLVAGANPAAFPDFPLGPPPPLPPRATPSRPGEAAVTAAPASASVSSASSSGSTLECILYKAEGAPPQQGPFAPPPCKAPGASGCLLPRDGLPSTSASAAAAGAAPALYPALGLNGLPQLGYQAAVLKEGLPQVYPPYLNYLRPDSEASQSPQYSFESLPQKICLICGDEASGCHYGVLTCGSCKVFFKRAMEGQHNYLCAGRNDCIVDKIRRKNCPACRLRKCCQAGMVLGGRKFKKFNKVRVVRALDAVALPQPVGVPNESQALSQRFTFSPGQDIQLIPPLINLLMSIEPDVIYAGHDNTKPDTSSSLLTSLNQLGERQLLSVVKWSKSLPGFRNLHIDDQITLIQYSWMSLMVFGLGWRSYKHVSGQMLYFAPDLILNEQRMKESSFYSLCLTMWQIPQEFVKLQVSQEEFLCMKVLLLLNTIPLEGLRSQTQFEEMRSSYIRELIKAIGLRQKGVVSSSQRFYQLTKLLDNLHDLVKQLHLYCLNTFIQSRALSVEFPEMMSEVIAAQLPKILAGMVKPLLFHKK
Summary of the method: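 The screen uses PR-UAS-bla HEK 293T cells in charcoal-stripped serum (2%). Compounds are applied for 16 hr at 37C after a 6 hr pre-incubation, and reporter activity is detected with a FRET beta-lactamase substrate after 2 hr at room temperature.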

[6] = target: Estrogen receptor (Homo sapiens) (UniProt P03372); experiment: qHTS assay to identify small molecule agonists of the estrogen receptor alpha (ER-alpha) signaling pathway in the presence of an antagonist (AID 1259383; calls by dose curve; also: nearly all actives have a fitted effect of over 15% in size; as to activation: top concentration of the series differs between compounds)
Sequence of Estrogen receptor (Homo sapiens) (P03372 whole entry, looked up): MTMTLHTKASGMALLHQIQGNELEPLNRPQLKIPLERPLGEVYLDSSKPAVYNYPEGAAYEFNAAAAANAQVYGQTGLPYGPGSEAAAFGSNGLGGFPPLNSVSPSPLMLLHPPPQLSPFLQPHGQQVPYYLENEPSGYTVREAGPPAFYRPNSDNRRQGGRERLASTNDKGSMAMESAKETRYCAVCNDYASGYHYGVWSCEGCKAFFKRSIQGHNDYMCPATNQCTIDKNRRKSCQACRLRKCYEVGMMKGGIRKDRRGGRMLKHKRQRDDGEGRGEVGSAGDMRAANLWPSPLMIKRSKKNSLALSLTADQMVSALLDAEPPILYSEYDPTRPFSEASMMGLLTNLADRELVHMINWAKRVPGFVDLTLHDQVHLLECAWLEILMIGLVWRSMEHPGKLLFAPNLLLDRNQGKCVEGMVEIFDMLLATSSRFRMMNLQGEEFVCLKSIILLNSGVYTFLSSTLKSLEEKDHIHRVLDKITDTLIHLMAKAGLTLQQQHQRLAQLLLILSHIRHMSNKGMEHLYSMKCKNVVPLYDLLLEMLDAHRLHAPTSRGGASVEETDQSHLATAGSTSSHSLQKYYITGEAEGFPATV
Summary of the method: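 Readout was ERE-driven luciferase luminescence in VM7Luc4E2 cells, which express full-length ER-alpha endogenously. Compounds were tested at 15 concentrations for 22hr alongside 10.0nM ICI-182,780 (final concentration).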

[7] = qHTS assay to identify small molecule antagonists of the estrogen receptor beta (ER-beta) signaling pathway - cell viability counter screen (AID 1259382); also: nearly all actives have a fitted effect of over 55% in size;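 as to activity change, negative = cytotoxicity: HEK293T cells carrying ER-beta-UAS-bla reporter stimulated with estradiol; series mostly up to about 92 µM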
Summary of the method: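 Viability is scored by CellTiter-Glo luminescence (30 min, room temperature) in ER-beta-UAS-bla HEK293T wells already read for reporter fluorescence. Compound exposure lasts 16 hr at 37C alongside 1nM 17-beta-estradiol in charcoal-stripped serum medium.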

[8] = target: Thyrotropin receptor (Homo sapiens) (UniProt P16473); experiment: qHTS assay to identify small molecule antagonists of the thyroid stimulating hormone receptor (TSHR) signaling pathway (AID 1259385; calls by dose curve; also: nearly all actives have a fitted effect of over 20% in size)
Sequence of Thyrotropin receptor (Homo sapiens) (P16473 whole entry, looked up): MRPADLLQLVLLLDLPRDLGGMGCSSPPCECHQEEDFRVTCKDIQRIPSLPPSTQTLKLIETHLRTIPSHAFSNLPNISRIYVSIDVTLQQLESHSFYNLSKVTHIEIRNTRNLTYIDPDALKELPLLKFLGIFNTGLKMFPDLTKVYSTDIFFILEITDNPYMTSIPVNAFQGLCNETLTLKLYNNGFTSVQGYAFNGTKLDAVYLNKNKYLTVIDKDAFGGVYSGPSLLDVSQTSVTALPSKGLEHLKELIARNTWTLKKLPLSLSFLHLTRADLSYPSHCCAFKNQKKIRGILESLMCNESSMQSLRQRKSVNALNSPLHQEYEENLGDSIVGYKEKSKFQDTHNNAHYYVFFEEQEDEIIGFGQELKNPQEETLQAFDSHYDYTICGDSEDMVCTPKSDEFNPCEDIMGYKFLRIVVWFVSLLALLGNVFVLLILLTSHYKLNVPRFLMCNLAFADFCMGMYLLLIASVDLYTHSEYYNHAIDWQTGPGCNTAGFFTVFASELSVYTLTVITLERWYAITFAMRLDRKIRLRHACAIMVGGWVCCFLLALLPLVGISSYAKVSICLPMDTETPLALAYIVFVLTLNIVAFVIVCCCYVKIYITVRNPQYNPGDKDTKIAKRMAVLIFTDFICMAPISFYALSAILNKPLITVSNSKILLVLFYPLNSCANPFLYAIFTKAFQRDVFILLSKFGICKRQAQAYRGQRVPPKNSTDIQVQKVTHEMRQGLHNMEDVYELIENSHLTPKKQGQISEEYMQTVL
Summary of the method: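 TSHR-HEK293 cells were plated and held 18 h at 37C/5% CO2, then given compound plus Ro20-1724 and stimulated with TSH at 1.5 ng/mL final. After 30 min at room temperature, cAMP was detected with cAMP-d2/anti-cAMP-cryptate (1 h) by fluorescence.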
% is scaled to controls: 0 for no effect and ±100 for the full control effect; potency is read from the fitted curve at half-maximal effect.

COC(=O)[C@H]1[C@H]2C[C@@H]3c4[nH]c5cc(OC)ccc5c4CCN3C[C@H]2C[C@@H](OC(=O)c2cc(OC)c(OC)c(OC)c2)[C@@H]1OC
inactive: Potency [1] | Potency [3] | Potency [4] | Potency [5]
active: Potency [2] 8.62 µM and 9.96 µM and 11.9 µM

CN(C)c1ccc2nc3ccc(=[N+](C)C)cc-3sc2c1
active: Potency [1] 3.3 µM and 6.86 µM and 4.22 µM | Potency [2] 2.08 µM and 27.3 µM and 3.76 µM
inactive: Potency [6] | Potency [5]

CN(C)c1ccc(C(=C2C=CC(=[N+](C)C)C=C2)c2ccccc2)cc1
active: Potency [1] 3.86 µM and 3.35 µM and 2.66 µM | Potency [2] 5.31 µM [middle of 4 runs] | Potency [7] 7.5 µM [middle of 4 runs]
inactive: Potency [3] | Potency [5]

O=C1CC2(CCCC2)CC(=O)N1CCCCN1CCN(c2ncccn2)CC1
active: Potency [2] 4.86 µM
inactive: Potency [1] | Potency [7] | Potency [3] | Potency [4] | Potency [5]

Nc1cc(S(=O)(=O)O)cc2cc(S(=O)(=O)O)cc(O)c12
inactive and 4.33 µM (active): Potency [2]
inactive: Potency [7] | Potency [5]
active: Potency [4] 48.3 µM and 30.6 µM
inactive and 27.3 µM (active): Potency [1]

CC1=CC(=O)c2ccccc2C1=O
inactive: Potency [6] | Potency [5]
active: Potency [1] 43.3 µM | Potency [2] 24.3 µM and 26.6 µM
38.6 µM (active) and inactive: Potency [4]

Cc1cccc2n[nH]nc12
inactive: Potency [1] | Potency [2] | Potency [7] | Potency [3] | Potency [4] | Potency [5]

NCCO
inactive: Potency [1] | Potency [2] | Potency [6] | Potency [3] | Potency [5]

CC(C)(C)NCC(O)c1cc(O)cc(O)c1 (stereo unspecified)
active: Potency [3] 2.03 µM
inactive: Potency [1] | Potency [2] | Potency [7] | Potency [4] | Potency [5]

O=C(Nc1ccccc1SSc1ccccc1NC(=O)c1ccccc1)c1ccccc1
inactive: Potency [6] | Potency [3] | Potency [8] | Potency [4] | Potency [5]

O
inactive: Potency [1] | Potency [2] | Potency [3] | Potency [8] | Potency [5]

CCCC(=O)c1ccccc1
inactive: Potency [1] | Potency [2] | Potency [7] | Potency [3] | Potency [4] | Potency [5]

CC(=O)CC(C)=O
inactive: Potency [1] | Potency [2] | Potency [6] | Potency [3] | Potency [8] | Potency [5]

CCc1cc(C(C)(C)C)c(O)c(C(C)(C)C)c1
inactive: Potency [1] | Potency [2] | Potency [7] | Potency [4] | Potency [5]

O=C(Oc1ccccc1)c1ccccc1O
inactive: Potency [1] | Potency [2] | Potency [6] | Potency [3] | Potency [8] | Potency [4] | Potency [5]

COc1cc(C(=S)N2CCOCC2)ccc1O
inactive: Potency [1] | Potency [2] | Potency [6] | Potency [4] | Potency [5]

CC[C@H]1CN2CCc3cc(OC)c(OC)cc3[C@@H]2C[C@@H]1C[C@H]1NCCc2cc(OC)c(OC)cc21
active: Potency [1] 0.194 µM | Potency [4] 38.7 µM
inactive: Potency [2] | Potency [5]

O=C(O)c1cn(-c2ccc(F)cc2)c2cc(N3CCNCC3)c(F)cc2c1=O
inactive: Potency [1] | Potency [2] | Potency [8] | Potency [5]

c1ccc2c(c1)-c1cccc3c1c-2cc1ccccc13
inactive: Potency [1] | Potency [2] | Potency [6] | Potency [3] | Potency [8] | Potency [4]

NNCCc1ccccc1
inactive: Potency [1] | Potency [2] | Potency [7] | Potency [5]

O=S(=O)(O)c1ccc2nc(-c3ccccc3)[nH]c2c1
active: Potency [2] 23.2 µM
inactive: Potency [1] | Potency [8] | Potency [4] | Potency [5]

NC(Cc1ccc(Cl)cc1)C(=O)O (stereo unspecified)
inactive: activity change, negative = cytotoxicity [1] 4.35% [at 0.35 µM] | activity change, negative = cytotoxicity [2] -2.17% [at 0.349 µM] | activity change, negative = cytotoxicity [7] -0.284% [at 0.349 µM] | cAMP activity change [3] -3.62% [at 0.349 µM, stronger effect = higher value] | activation [5] -4.74% [at 0.349 µM]

Cc1cc(Cc2cc(C)cc(C(C)(C)C)c2O)c(O)c(C(C)(C)C)c1
inactive: Potency [6] | Potency [3] | Potency [8]
active: Potency [1] 61.4 µM and 68.6 µM | Potency [2] 13.8 µM and 21.7 µM

[Cl][In]([Cl])[Cl]
inactive: Potency [1] | Potency [7] | Potency [6] | Potency [4]
inactive and 27.3 µM (active): Potency [5]

Nc1ccc2cc3ccccc3cc2c1
active: Potency [6] 1.75 µM and 13.7 µM
inactive: Potency [1] | Potency [7]

COc1ccc(COC(C)=O)cc1
inactive: Potency [1] | Potency [2] | Potency [7] | Potency [8] | Potency [4] | Potency [5]

COc1ccc(CCN(C)CCCC(C#N)(c2ccc(OC)c(OC)c2)C(C)C)cc1OC (stereo unspecified)
inactive: Potency [2] | Potency [7]
active: Potency [8] 43.2 µM | Potency [4] 30.6 µM

CCN(CC)c1ccc2c(C)cc(=O)oc2c1
active: Potency [5] 30.9 µM and 34.4 µM
inactive: Potency [1] | Potency [6] | Potency [3]

CC1=C(C=O)C(C)(C)CC=C1
inactive: Potency [1] | Potency [2] | Potency [7] | Potency [3] | Potency [4] | Potency [5]

CC(C)(C)NC(=O)[C@@H]1CN(Cc2cccnc2)CCN1C[C@@H](O)C[C@@H](Cc1ccccc1)C(=O)N[C@H]1c2ccccc2C[C@H]1O
inactive: Potency [1] | Potency [2] | Potency [7] | Potency [5]
